# Screens: PubChem BioAssay, National Center for Advancing Translational Sciences (NCATS)
# IP6K1 inh = Primary qHTS assay for small molecule inhibitors of Inositol hexaphosphate kinase 1 (IP6K1) | activity change, % (series mostly up to about 58 µM) | Inositol hexakisphosphate kinase 1 (Homo sapiens), Q92551 | IP6K1 kinase, ADP-Glo luminescence, 2 h; stronger effect = lower value | hit rate 0.81% among 140,000; in the data active means activity change below about -25%; further: on the % scale 0 is the no-effect control and ±100 the full control effect
# Target sequence (Q92551 whole entry, looked up): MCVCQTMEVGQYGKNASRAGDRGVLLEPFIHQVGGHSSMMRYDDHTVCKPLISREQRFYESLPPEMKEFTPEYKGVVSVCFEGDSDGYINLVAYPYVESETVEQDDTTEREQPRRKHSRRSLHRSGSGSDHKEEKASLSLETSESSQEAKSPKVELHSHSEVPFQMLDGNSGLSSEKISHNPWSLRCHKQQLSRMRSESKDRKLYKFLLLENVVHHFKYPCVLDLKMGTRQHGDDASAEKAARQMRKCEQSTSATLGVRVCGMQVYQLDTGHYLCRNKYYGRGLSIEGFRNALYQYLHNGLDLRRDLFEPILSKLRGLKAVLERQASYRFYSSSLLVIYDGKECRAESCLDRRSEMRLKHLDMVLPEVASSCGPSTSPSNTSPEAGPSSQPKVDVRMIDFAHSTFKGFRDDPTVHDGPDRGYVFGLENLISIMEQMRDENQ
#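 ADP-Glo luminescence measures ADP made by human IP6K1 during a 2 h RT reaction with ATP/IP6 (mix at 1.3 mM/130 uM); top library doses 57.5 and 19.1 uM final.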
# KDM5B inh = Primary screen for KDM5B Histone Demethylases FDH-coupled qHTS; Lysine-specific demethylase 5B (Homo sapiens), Q9UGL1; KDM5B demethylase, FDH-coupled NADH fluorescence (FDH is formaldehyde dehydrogenase); Potency, µM (doses to about 57.7 µM), actives largely listed as inhibitors; hit rate 2.6% among 220,000; AID 1347165, 2019; active means well fitted inhibition curve with a large enough effect; inconclusive means small, poorly fitted or top-dose-only effect; inactive means no such curve, though single readings can be large or run the other way; further: potency means the concentration at half of the fitted maximal effect; 0% is about no effect; nearly all actives have a fitted effect of over 70% in size
#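 Coupled FDH/NAD⁺ fluorescence readout. KDM5BΔAP 200 nM final; compound titration, 10 min RT preincubation; substrate mix 12.5 µM H3K4me3, 25 µM 2-OG, 50 µM Fe(II), 100 µM ascorbate, 0.25 mM NAD⁺, 0.25 U/mL FDH; ΔRFU over 30 min.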
# Active calls of the source: *; i = inactive; u = inconclusive; x = no result given. Rows were chosen to be rich in hits. Some 2.7% of all compounds tested hit in one or more screens of this group.
SMILES,IP6K1 inh,KDM5B inh
CSCC(=O)N[C@H]1CCN2C(=O)c3cc(-c4cccs4)ccc3NC(=O)[C@H]12,61.9,35.5µM*
COc1ccc(-c2ccc3c(c2)C(=O)N2CC[C@H](NC(=O)COCC(=O)O)[C@H]2C(=O)N3)c(OC)c1,3.2,u
CC1(C(=O)N2CCN(c3ccccn3)CC2)CCc2cnc(NCc3ccccc3)nc21 (configuration not stated),1.8,u
O=C(Cc1ccc(Cl)cc1)NCc1nnc2cc(-c3nc(C4CC4)no3)ccn12,2.4,i
Cn1nccc1OCc1cn2c(=O)n(C)cc(-c3ccc(O)c(F)c3)c2n1,-10.6,u
O=C(Cn1c(=O)ccc2cc(S(=O)(=O)N3CCCC3)ccc21)NCc1ccco1,x,i
Cn1ncc2c(C(=O)N3CCN(Cc4ccccc4)CC3)cc(-c3ccccc3C(F)(F)F)nc21,9.4,x
COc1ncccc1-c1cc(C(=O)NCCN2CCOCC2)c2c(c1)ncn2C,10.2,35.5µM*
CN(C)C[C@@H]1CN(c2ccncn2)C[C@H]1NC(=O)c1ccco1,-7.0,i
O=C(NCc1nnc2c(-c3nc(C4CC4)no3)cccn12)c1ccc2ccccc2n1,1.7,i
COc1ccc(CNC(=O)Cn2ccn3nc(-c4ccccc4)c(CO)c3c2=O)cc1OC,20.0,u
O=C(NC1CC1)C1COC2(CCN(C(=O)c3ccc(F)cc3)CC2)N1C(=O)c1cccc(F)c1 (configuration not stated),15.3,i
CN1CCC2(C1)CN(CC1CC1)c1ccc(C(=O)NCC3CC3)cc12 (configuration not stated),7.0,35.5µM*
CN(C(=O)COc1ncnc2ccc(Br)cc12)c1ccccc1,x,i
Cc1cccc(-c2ccc3c(c2)C(=O)N2CC[C@H](NC(=O)NC(C)C)[C@H]2C(=O)N3)c1C,-6.3,i
O=C(Cc1cccc(F)c1)NCc1nnc2cc(-c3nc(C4CC4)no3)ccn12,-5.9,28.2µM*
COCCn1cnc2ccc(OCC3CC3)nc2c1=O,7.2,i
Cc1cccc(NC(=O)c2cc(=O)c3cc(C)ccc3o2)c1,x,i
O=c1ccc2cc(S(=O)(=O)NC34CC5CC(CC(C5)C3)C4)ccc2o1,x,i
COc1ccc(C(=O)NC(C)c2nncn2C)cc1OC1CCN(C(C)=O)CC1 (configuration not stated),-8.9,i
COc1cccc(C(=O)Nc2nnc(CCc3ccccc3)s2)c1,x,i
Cc1ccc(O)c(C(=O)C/C(=N/O)C(F)(F)C(F)F)c1,x,i
Cn1nc(C(=O)NCC(=O)N2CCCCCNC(=O)CC2c2ccccc2)c2ccccc21 (configuration not stated),-13.3,28.2µM*
O=C1c2c(nc(CNCc3cccnc3)n2Cc2ccccc2)NCCN1Cc1cccc(Cl)c1,-2.0,i
CN(C)C[C@@H]1CN(c2ncccn2)C[C@H]1NC(=O)c1cc2ccccc2[nH]1,19.1,28.2µM*
SMILES,IP6K1 inh,KDM5B inh
CCc1noc(-c2cccn3c(CNC(=O)c4ccoc4)nnc23)n1,2.2,14.1µM*
O=[S+]([O-])(c1ccncc1)c1nnn2c1nc(NCc1ccncc1)c1ccccc12,-6.2,i
O=C(N[C@H]1CCN2C(=O)c3ccccc3NC(=O)[C@@H]2C1)c1cccs1,-5.4,u
CCO[C@H]1CN(C(=O)c2nc3ccccc3[nH]c2=O)C[C@@H]1O,31.7,25.1µM*
c1cc(-c2nnc([C@H]3CCN(CC4CCCCC4)C3)o2)ccn1,1.2,i
FC(F)(F)c1ccnc(N2CC[C@H](c3nnc(-c4ccncc4)o3)C2)n1,-5.2,u
CCN1CCC(CC(=O)N2CCCC3(C=Cc4ccccc4O3)CC2)CC1 (configuration not stated),-16.0,i
C[C@@H]1C(=O)O[C@H]2[C@H]1CC[C@@]1(C)Cc3sc(NC(=O)c4ccc(F)c(Cl)c4)nc3[C@@H](C)[C@H]21,-7.4,28.2µM*
CNC(=O)NC(=O)C(c1ccccc1)N(C)Cc1ccccc1 (configuration not stated),x,i
O=C(COc1ccc(F)cc1)N1CCCCCC1c1nnc(-c2ccccc2)o1 (configuration not stated),-11.3,x
COC(=O)[C@@H]1Cc2ncn(Cc3ccc(OC)cc3)c2CN1S(=O)(=O)c1cccc2c(N(C)C)cccc12,22.0,17.8µM*
O=C(O)CSc1ccc(F)c(F)c1,x,i
CCCCC1CCC(C(=O)Oc2ccc(OC)cc2)CC1 (configuration not stated),x,i
COC(=O)[C@@H]1Cc2c([nH]c3ccccc23)[C@H]2C[C@@H](NCCNC(C)=O)C[C@@H](c3ccc(-c4ccccc4)cc3)N21,6.0,i
COc1cccc(-c2cn3cc(C(=O)NC4CC4)nc3s2)c1,-12.7,x
COc1ncccc1-c1cc(C(=O)N(C)CCN(C)C)c2c(c1)ncn2C,3.3,i
Cc1ccccc1C(=O)N1C2CCCC1CC(=O)C2,5.9,i
O=C(O)COc1ccccc1/C=C1\C(=O)Nc2ccc(Br)cc21,x,i
Cc1cc(C(=O)NCC2Cn3cccc3CN2C)nn1C (configuration not stated),5.0,25.1µM*
O=C1CC(c2noc(-c3ccc4c(c3)OCO4)n2)CN1c1ccc(F)cc1 (configuration not stated),-7.3,28.2µM*
Cc1oc(-c2ccccc2)nc1Cn1ccn2nc3c(c2c1=O)CCCC3,-6.2,28.2µM*
Cc1cccc(OCC(=O)N2CCC3(CC2)CN(c2ncccn2)CC3CO)c1 (configuration not stated),-4.8,20µM*
COc1ccc(Nc2ccnc(N3CCC(NC(=O)c4cccc(Cl)c4)CC3)n2)cc1,-2.5,x
CCc1cccc(C)c1Nc1c(-c2ccc(N(C)C)cc2)nc2cnccn12,-10.2,u
CC1CCCN(C(=O)COc2ccccc2-c2noc(-c3ccc(Cl)cc3)n2)C1 (configuration not stated),x,i
SMILES,IP6K1 inh,KDM5B inh
Cn1ccnc1-c1ccc(N2CC[C@@]3(O)CCN(S(C)(=O)=O)C[C@H]3C2)nn1,6.9,31.6µM*
Cc1nnc([C@@H]2CC(F)(F)CN2C(=O)c2cccc3[nH]ccc23)o1,14.2,28.2µM*
O=C(c1ccc(F)cc1)N1Cc2[nH]cnc2C[C@H]1c1nc(-c2ccc3c(c2)OCO3)no1,-12.4,39.8µM*
O=C(O)C1(Oc2ccc3ncccc3c2)CCN(Cc2ccncc2)CC1,7.1,15.8µM*
Cc1ccccc1-c1nccc2c(=O)cc(N(C)C3CCOCC3)oc12,-7.9,i
COc1ccc(Cl)cc1NC(=O)CCn1nc(-c2cccs2)oc1=O,x,i
CC1(C)CC(Nc2nccc(C(F)(F)F)n2)CC(C)(C)N1,x,i
CC1CCCCN1S(=O)(=O)c1cccc(C(=O)OCc2nnc(-c3ccc(Cl)cc3)o2)c1 (configuration not stated),x,i
O=C(c1ccccn1)N1CC2CC(C1)[C@H]1CCCC(=O)N1C2 (some centres not stated),12.2,i
Cc1cc(-c2cc3c(cn2)N(C)CCN(C)C3)ccn1,-15.7,31.6µM*
CNC(=O)c1cc(C2CC2)nc2c1c(C1CCCN([S+](=O)([O-])c3ccc(C)cc3)C1)nn2C (configuration not stated),6.0,x
C#CCn1c(/C=C/c2ccc(Cl)cc2)nc2ccccc21,-19.7,u
COc1ccc(-c2cn3c(n2)CO[C@@H](CNS(C)(=O)=O)C3)cc1,-9.0,u
Cc1nc2ncccn2c1C(=O)N1CCn2nc(CO)cc2C1,-10.9,31.6µM*
O=C1CCNc2cc3c(cc2CN1Cc1ccccc1)OCO3,12.6,x
Cc1ccc(N2CCN(C(=O)C3CCCN(c4cnn(Cc5ccccc5)c(=O)c4)C3)CC2)cc1 (configuration not stated),14.7,i
Cc1nncn1C1CCN(S(=O)(=O)c2ccccc2Cl)CC1,-5.9,i
CCc1cccc(C)c1Nc1c(-c2cccc(O)c2)nc2cnccn12,10.6,u
CN(C)c1nc(NCCN2CCOC2=O)ncc1F,8.9,u
CC(=O)c1c(C)nc(C2CC2)nc1SCC(=O)NC(C)C(C)C (configuration not stated),x,i
O=C(N1CCCC1)N1CCN(C2CCNCC2)C(=O)C1,9.9,50.1µM*
